Data on 40 sequences can be found in the supplement of paper PMC10681739.
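Also: Full-length recombinant human ETS1 or RUNX1 bound to double-stranded 36-bp genomic probes on microarrays, detected by protein-specific primary antibody and Alexa488 secondary, spot fluorescence as median of four replicate spots.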

RUNX1, sequence (Q01196 whole entry): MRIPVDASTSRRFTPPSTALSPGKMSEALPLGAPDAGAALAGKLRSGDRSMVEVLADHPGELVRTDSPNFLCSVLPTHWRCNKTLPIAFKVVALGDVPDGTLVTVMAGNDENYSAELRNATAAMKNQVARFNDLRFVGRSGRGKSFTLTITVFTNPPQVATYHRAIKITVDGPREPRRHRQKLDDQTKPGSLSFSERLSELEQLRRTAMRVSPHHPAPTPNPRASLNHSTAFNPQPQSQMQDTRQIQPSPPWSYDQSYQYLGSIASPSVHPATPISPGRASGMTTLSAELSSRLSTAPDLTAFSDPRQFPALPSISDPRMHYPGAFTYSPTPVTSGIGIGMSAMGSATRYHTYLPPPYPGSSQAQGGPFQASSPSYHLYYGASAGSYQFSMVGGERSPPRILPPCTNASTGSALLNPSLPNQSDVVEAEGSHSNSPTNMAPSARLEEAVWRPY

This assay has as its target RUNX1 (UniProt Q01196). As to the kind of experiment: RUNX1 binding intensity (PBM fluorescence) in presence of ETS1, normalised to RUNX1-only experiment (arbitrary fluorescence units); higher = stronger binding. Particulars: RUNX1 concentration 2 nM; ETS1 concentration 25 nM. How it is done: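 Cooperative gcPBM on 36-bp genomic probes with neighbouring ETS1 and RUNX1 sites. Recombinant human RUNX1 (2 nM) was incubated alone or with ETS1 (25 nM) and detected with anti-RUNX1 antibody plus Alexa488 secondary. Values are medians over 4 replicate spots; the RUNX1+ETS1 data were normalised to the RUNX1-only data. The probes sit in constant array flanks that are not printed.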
CCGGGAAACACGGGAGAGCGACCGAAACCGCAATCA: the RUNX1 binding intensity was 4390.

As to GCCCCTTTTTCCTGGGATGAGCGGTTAGCGGAGGGG, the RUNX1 binding intensity turned out to be 1080.

Take GTGCCTTTTCATGTGGGATGTGGCTTCAAGGAGACC: the RUNX1 binding intensity is 822.

Turning to ACAGACAGCATCCTGAGCTCGTGGTTAGAACACCCT, the RUNX1 binding intensity turned out to be 985.

Consider CTGGGCGTGGGCTTCCTGCGGCTGAGTGGCAGCTTC, for which the RUNX1 binding intensity is 997.

As for ACCACACTTCCCAGGAGTCTCTGCGGCCGCGCGGAG, the RUNX1 binding intensity stood at 801.

For the sequence AGTTTTCCGTCGGGCTCCCAGTGACGCCGCAGAGGT, the RUNX1 binding intensity was determined as 1180.

As to GACAGTTTTCCGGCCTAGTTTGCGGCTGCTCCTGCC, the RUNX1 binding intensity stood at 2440.

On to GAGTTCTCCGCTTCCTTGCGGCCGGCGGGATTAGCC, for which the RUNX1 binding intensity was 1030.

For ATGTCAGGAAGAGGCTCAGGGCTGTGGTTTCTCTGT, the RUNX1 binding intensity turned out to be 1070.

For GCAGGACTTCCTGTGTTGTGCTAACCTCAAATTACA, the RUNX1 binding intensity was 2030.

For TTTCTTCTGATCTTCCTCCCCGCACGTCTGCACAGG, the RUNX1 binding intensity worked out at 1020.

For the sequence CTCCCGGACGCTAACGTCTGGCAAACCACATTGCCC, the RUNX1 binding intensity came to 857.

As to GTCCCCTGAATTTTCCTGTGGTTCTTATCACCAGGT, the RUNX1 binding intensity is 1360.

As for TTTGTTGTTCCGGGTGCGAGGCGGCCGCAGCTTCCA, the RUNX1 binding intensity is 1180.

On to GGGATCCTTCCGCTCCGGGTTAACCCCGACCGCGCC, for which the RUNX1 binding intensity is 1620.

Turning to GTTGAAATTGAGCTTCCGTTGGTGGTTAACCCTCTG, the RUNX1 binding intensity was 1310.

As for GAGTGCCGTTTCCCCCGCTCACCGCGGGCTAGGGAG, the RUNX1 binding intensity was 1040.

As for GGCGGTGCACTCTGGGAAATGTGGTTTTCGCGGCGC, the RUNX1 binding intensity amounted to 1500.

Turning to TTGTTCCACCCCCGCGGAAACCGCTGCTCGCTGGGC, the RUNX1 binding intensity was 965.

With GCTGCAAGGCGGAAGCAGCGCGGTCGGACGGGCATG, the RUNX1 binding intensity turned out to be 997.

For CCATTTCCCCCATCACTTTGAATTGTGGTTCTTCTC, the RUNX1 binding intensity is 2920.

On to GCACGGCGGAATTTCAAATGGGGTTTTGTGGTTTCT, for which the RUNX1 binding intensity is 1280.

As for AGAGGCAGTTCCGGGGTGGGAACCGCGCGGAGCTTT, the RUNX1 binding intensity is 1220.

For the sequence GCTTAAGGAAGGGACAACTAGAGTGGGTTACTCTGC, the RUNX1 binding intensity came to 717.

For the sequence CTTAGGACTTCCCGTAGATGGTGGTCTGTGCTAAGG, the RUNX1 binding intensity was determined as 1050.

Turning to GCCGCCGTTTCCTGATTGGTTGTGGGTGGCTACCTC, the RUNX1 binding intensity worked out at 1660.

For ACGAGAGTCTAGAGGAAACCAACCCGCAACTCACTG, the RUNX1 binding intensity stood at 868.

TTACTTCCTGAGGGTGCACAGGCTGTGGTCGTCTAT: the RUNX1 binding intensity was found to be 2070.

On to GGGGGAAGCTTCCTGAGGTGAAATAGACCGCTGTGC, for which the RUNX1 binding intensity amounted to 960.

As to CCACCTCCTCCGGACGCCGCCCGCAACTGAGCATGC, the RUNX1 binding intensity was 1230.

For the sequence AGTCGGAAGCCATCTGCCCCAACTTGCGGTCTTCAC, the RUNX1 binding intensity turned out to be 1080.

Take ATGGTCCAGGAAGATAAGGGCTGAAAACCACCCACT: the RUNX1 binding intensity is 824.

In the case of TCGCCCACTTCCCCACCTCTCAAAAGACCACAGGCA, the RUNX1 binding intensity stood at 2140.

As to TTGATTGGAGCAGGATGTGGTCAGAACAGTATGCAG, the RUNX1 binding intensity was 4860.

Regarding AGGTTCGTGGCAGGAAAGTTTGTGGCAGCAAAGCCT, the RUNX1 binding intensity worked out at 1100.

As for TACAGCTTCCTTCACCCCACTTGTGGCCTGGGTTAC, the RUNX1 binding intensity was determined as 913.

With AGGAAACCACAAGTTATTCCCTGCAAAGGTCTTGAT, the RUNX1 binding intensity amounted to 6430.

Consider AGCCACGGACTTCCGCCTACAGGTCGCCGCAGGTCC, for which the RUNX1 binding intensity amounted to 1700.

As to CCCTTCCTGTGAGGGAGGTTCCAGTTCCCACAGCGG, the RUNX1 binding intensity amounted to 1670.
